Results on ten molecules are retold here after PubChem BioAssay (NCI).

This is part of a sample that, as a whole, favours compounds with a hit. Of some 79,000 tested, about 15% had one in any assay. Values without a mark were called inactive. Calls of active or inactive are those of the source. Rule as the data show it: active = growth inhibition above about 70%; inactive = the rest.

The nature of assay [1]: NCI Yeast Anticancer Drug Screen. Data for the rad50 strain (AID 155).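 Also: 0% = growth of vehicle-only cultures of the same strain.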 The note with it: S. cerevisiae rad50 strain growth inhibition, hits give high values. Summed up:
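Compounds were tested on a yeast strain with an engineered DNA damage repair alteration; the reported value is growth inhibition normalised to vehicle treatment.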

The nature of assay [2]: NCI Yeast Anticancer Drug Screen. Data for the mec2-1 strain (AID 157). The note with it: S. cerevisiae mec2-1 strain, hits give high values. In outline: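 Readout is yeast growth inhibition, normalised to vehicle-treated controls, in the mec2-1 strain exposed to compound.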
Assay [3] in a line: NCI Yeast Anticancer Drug Screen. Data for the sgs1 mgt1 strain (AID 161).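 Also: 0% = growth of cultures given vehicle only.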 The note with it: S. cerevisiae sgs1 mgt1 strain, hits give high values. In outline:
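Yeast cells carrying a defined DNA-repair defect were exposed to test compounds. Growth inhibition was measured relative to vehicle-treated controls.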

A short description of assay [4]: NCI Yeast Anticancer Drug Screen. Data for the cln2 rad14 strain (AID 165).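 Also: 0% = growth equal to vehicle treated cultures.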 To be noted: S. cerevisiae cln2 rad14 strain, hits give high values. In outline:
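Relative to vehicle controls, growth inhibition of compound-treated cln2 rad14 yeast was recorded.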

A short description of assay [5]: NCI Yeast Anticancer Drug Screen. Data for the bub3 strain (AID 167). The note with it: S. cerevisiae bub3 mutant strain, hits give high values. Summed up:
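Growth of a checkpoint-deficient yeast mutant is measured after compound exposure. Values represent inhibition relative to vehicle.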

The nature of assay [6]: NCI Yeast Anticancer Drug Screen. Data for the mlh1 rad18 strain (AID 175). The note with it: S. cerevisiae mlh1 rad18 strain growth inhibition, hits give high values. Summed up:
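Test agents were incubated with a yeast strain of defined genotype (DNA damage repair defect). Inhibition of growth was derived by comparison with vehicle-exposed cultures.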

Setting [7] is: at 5.0 µM (retest, dose inferred, filed as 0.5).
Setting [8] is: at 50.0 µM (retest, dose inferred, filed as 5.0).

`N#C/C(=C/c1ccc([N+](=O)[O-])o1)c1ccccc1`: the growth inhibition in assay [1] (setting [7]) was -6%; in assay [1] (setting [8]), -7%; in assay [1] (at 50.0 µM), 75.8% (active); in assay [2] (setting [7]) it was -19%; in assay [2] (setting [8]), -7%; in assay [2] (at 50.0 µM) it was -20.1%. The growth inhibition was -6% in assay [3] (setting [7]); -1% in assay [3] (setting [8]); 27.9% in assay [3] (at 50.0 µM); 12% in assay [4] (setting [7]); 23% in assay [4] (setting [8]); 32.8% in assay [4] (at 50.0 µM). Further, the growth inhibition in assay [5] (setting [7]) is -4%; in assay [5] (setting [8]), -2%; in assay [5] (at 50.0 µM), -13.7%; in assay [6] (setting [7]), -21%; in assay [6] (setting [8]), 21%; in assay [6] (at 50.0 µM) it was 5.9%.
As to `COc1ccc(CSC(=S)Nc2ccc(SC)c(Cl)c2)cc1`, the growth inhibition is 50% in assay [1] (setting [7]); 90% (active) in assay [1] (setting [8]); 96.4% (active) in assay [1] (at 50.0 µM); 23% in assay [2] (setting [7]); 96% (active) in assay [2] (setting [8]); 98.1% (active) in assay [2] (at 50.0 µM). The growth inhibition in assay [3] (setting [7]) is 62%; in assay [3] (setting [8]) it was 94% (active); in assay [3] (at 50.0 µM), 97% (active); in assay [4] (setting [7]), -10%; in assay [4] (setting [8]), 88% (active); in assay [4] (at 50.0 µM), 94.5% (active). The growth inhibition is 16% in assay [5] (setting [7]); 97% (active) in assay [5] (setting [8]); 97% (active) in assay [5] (at 50.0 µM); 65% in assay [6] (setting [7]); 94% (active) in assay [6] (setting [8]); 97.9% (active) in assay [6] (at 50.0 µM).
In the case of `CC(=O)Nc1ccc2c(c1)C(=Nc1ccc(F)cc1)c1ccccc1-2`, the growth inhibition was 7% in assay [1] (setting [7]); 83% (active) in assay [1] (setting [8]); 54.1% in assay [1] (at 50.0 µM); 0% in assay [2] (setting [7]); 84% (active) in assay [2] (setting [8]); 4.35% in assay [2] (at 50.0 µM). In addition, the growth inhibition in assay [3] (setting [7]) was 2%; in assay [3] (setting [8]) it was 62%; in assay [3] (at 50.0 µM), 14.3%; in assay [4] (setting [7]), -1%; in assay [4] (setting [8]), 74% (active); in assay [4] (at 50.0 µM), 40.4%. Further, the growth inhibition in assay [5] (setting [7]) was -4%; in assay [5] (setting [8]) it was 47%; in assay [5] (at 50.0 µM) it was 45.4%; in assay [6] (setting [7]), 0%; in assay [6] (setting [8]), 94% (active); in assay [6] (at 50.0 µM) it was 50.7%.
In the case of `CCN(CCN1C(=O)C2CCCCC2C1=O)c1ccc(N=O)c(C)c1` (stereo not given), the growth inhibition in assay [1] (setting [7]) was 71% (active); in assay [1] (setting [8]) it was 97% (active); in assay [1] (at 50.0 µM) it was 98.8% (active); in assay [2] (setting [7]) it was 66%; in assay [2] (setting [8]), 99% (active); in assay [2] (at 50.0 µM), 98.8% (active). In addition, the growth inhibition in assay [3] (setting [7]) was 28%; in assay [3] (setting [8]) it was 99% (active); in assay [3] (at 50.0 µM), 97.9% (active); in assay [4] (setting [7]), 23%; in assay [4] (setting [8]) it was 96% (active); in assay [4] (at 50.0 µM), 88.6% (active). Further, the growth inhibition is 48% in assay [5] (setting [7]); 98% (active) in assay [5] (setting [8]); 99.1% (active) in assay [5] (at 50.0 µM); 72% (active) in assay [6] (setting [7]); 97% (active) in assay [6] (setting [8]); 97.5% (active) in assay [6] (at 50.0 µM).
As to `COC(=O)c1nnn(-c2cccc(C(F)(F)F)c2)c1C(=O)c1ccc(Cl)c(Cl)c1`, the growth inhibition is -3% in assay [1] (setting [7]); 98% (active) in assay [1] (setting [8]); 97.7% (active) in assay [1] (at 50.0 µM); 8% in assay [2] (setting [7]); 98% (active) in assay [2] (setting [8]); 80% (active) in assay [2] (at 50.0 µM). The growth inhibition in assay [3] (setting [7]) was -5%; in assay [3] (setting [8]), 99% (active); in assay [3] (at 50.0 µM), 97.7% (active); in assay [4] (setting [7]) it was 9%; in assay [4] (setting [8]), 95% (active); in assay [4] (at 50.0 µM) it was 59.2%. The growth inhibition in assay [5] (setting [7]) was 16%; in assay [5] (setting [8]), 98% (active); in assay [5] (at 50.0 µM) it was 89.4% (active); in assay [6] (setting [7]) it was 4%; in assay [6] (setting [8]), 98% (active); in assay [6] (at 50.0 µM), 97% (active).
For `CCOc1c(N=Nc2ccccc2Cl)c(-c2ccccc2)nn1C(=S)S`, the growth inhibition in assay [1] (setting [7]) was -1%; in assay [1] (setting [8]), 20%; in assay [1] (at 50.0 µM), 52.7%; in assay [2] (setting [7]) it was -4%; in assay [2] (setting [8]), 24%; in assay [2] (at 50.0 µM), 57.6%. Further, the growth inhibition was -2% in assay [3] (setting [7]); -70% in assay [3] (setting [8]); 28.8% in assay [3] (at 50.0 µM); -7% in assay [4] (setting [7]); 27% in assay [4] (setting [8]); 48.5% in assay [4] (at 50.0 µM). Further, the growth inhibition was 3% in assay [5] (setting [7]); 64% in assay [5] (setting [8]); 78.5% (active) in assay [5] (at 50.0 µM); -2% in assay [6] (setting [7]); 31% in assay [6] (setting [8]); 42.9% in assay [6] (at 50.0 µM).
Turning to `CN(C)CCN(C)CCC(=O)/C=C/c1ccccc1`, the growth inhibition is 95% (active) in assay [1] (setting [7]); 99% (active) in assay [1] (setting [8]); 87.9% (active) in assay [1] (at 50.0 µM); 100% (active) in assay [2] (setting [7]); 99% (active) in assay [2] (setting [8]); 84.3% (active) in assay [2] (at 50.0 µM). The growth inhibition in assay [3] (setting [7]) is 98% (active); in assay [3] (setting [8]), 99% (active); in assay [3] (at 50.0 µM), 99.5% (active); in assay [4] (setting [7]), 86% (active); in assay [4] (setting [8]) it was 99% (active); in assay [4] (at 50.0 µM), 96% (active). The growth inhibition was 99% (active) in assay [5] (setting [7]); 99% (active) in assay [5] (setting [8]); 98.2% (active) in assay [5] (at 50.0 µM); 99% (active) in assay [6] (setting [7]); 99% (active) in assay [6] (setting [8]); 99.5% (active) in assay [6] (at 50.0 µM).
Turning to `Cn1ncc2c(Nc3ccccc3)nc(Nc3ccccc3)nc21`, the growth inhibition in assay [1] (setting [7]) was -1%; in assay [1] (setting [8]), 7%; in assay [1] (at 50.0 µM) it was 54.1%; in assay [2] (setting [7]) it was -5%; in assay [2] (setting [8]) it was -33%; in assay [2] (at 50.0 µM), 54.1%. In addition, the growth inhibition in assay [3] (setting [7]) was -1%; in assay [3] (setting [8]), 8%; in assay [3] (at 50.0 µM), 56.5%; in assay [4] (setting [7]), 5%; in assay [4] (setting [8]) it was 0%; in assay [4] (at 50.0 µM), 44.5%. Further, the growth inhibition in assay [5] (setting [7]) is -1%; in assay [5] (setting [8]), -17%; in assay [5] (at 50.0 µM) it was 72.5% (active); in assay [6] (setting [7]), 5%; in assay [6] (setting [8]), 15%; in assay [6] (at 50.0 µM), 80.4% (active).
On to `O=S(=O)(CCCCl)SCCCCl`, for which the growth inhibition in assay [1] (setting [7]) is 11%; in assay [1] (setting [8]) it was 99% (active); in assay [1] (at 50.0 µM), 99.4% (active); in assay [2] (setting [7]) it was 15%; in assay [2] (setting [8]) it was 99% (active); in assay [2] (at 50.0 µM) it was 99.5% (active). Also, the growth inhibition is 18% in assay [3] (setting [7]); 100% (active) in assay [3] (setting [8]); 99.5% (active) in assay [3] (at 50.0 µM); 23% in assay [4] (setting [7]); 99% (active) in assay [4] (setting [8]); 99.7% (active) in assay [4] (at 50.0 µM). Further, the growth inhibition is 22% in assay [5] (setting [7]); 100% (active) in assay [5] (setting [8]); 99.7% (active) in assay [5] (at 50.0 µM); 19% in assay [6] (setting [7]); 99% (active) in assay [6] (setting [8]); 99.5% (active) in assay [6] (at 50.0 µM).
In the case of `c1ccc(NNc2ccc3ccccc3n2)cc1`, the growth inhibition in assay [1] (setting [7]) is 3%; in assay [1] (setting [8]), 96% (active); in assay [1] (at 50.0 µM), 38.6%; in assay [2] (setting [7]), -21%; in assay [2] (setting [8]) it was 2%; in assay [2] (at 50.0 µM), 44.6%. Moreover, the growth inhibition was -3% in assay [3] (setting [7]); 18% in assay [3] (setting [8]); 77.2% (active) in assay [3] (at 50.0 µM); -6% in assay [4] (setting [7]); -1% in assay [4] (setting [8]); 39% in assay [4] (at 50.0 µM). Also, the growth inhibition was 24% in assay [5] (setting [7]); 85% (active) in assay [5] (setting [8]); 77.6% (active) in assay [5] (at 50.0 µM); 0% in assay [6] (setting [7]); 40% in assay [6] (setting [8]); 65.8% in assay [6] (at 50.0 µM).
